Inconclusive results are not listed. Activity calls are given as the source filed them. Calls follow the shape of the dose curve; as a rule, active = well fitted cell-killing curve with a large enough effect; inconclusive = small, poorly fitted or top-dose-only effect, or effect the other way; inactive = flat fitted curve, though single readings scatter.
Columns and labels:
Assay in all cases: Primary qHTS to identify gynecologic anti-cancer compounds using libraries of approved drugs and bioactive compounds (AID 1345084); also: nearly all actives have a fitted effect of over 55% in size
C33A = conditions: Gynecologic cancer cell panel viability, ATPlite luminescence, 48 h; series mostly up to 57.5 µM
Summary of the method: (§1)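 Five-concentration response, 48 h; readout is ATP-driven luciferase luminescence.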

CASKI = conditions: Gynecologic cancer cell panel viability, ATPlite luminescence, 48 h; series mostly up to 57.5 µM
Summary of the method: as §1

Es-2 = conditions: Gynecologic cancer cell panel viability, ATPlite luminescence, 48 h; series mostly up to 57.5 µM
Summary of the method: as §1

HeLa = conditions: Gynecologic cancer cell panel viability, ATPlite luminescence, 48 h; series mostly up to 57.5 µM
Summary of the method: as §1

Hek293T = conditions: Gynecologic cancer cell panel viability, ATPlite luminescence, 48 h, control line for the selectivity index; series mostly up to 57.5 µM
Summary of the method: as §1

JEG-3 = conditions: Gynecologic cancer cell panel viability, ATPlite luminescence, 48 h; series mostly up to 57.5 µM
Summary of the method: as §1

CAOV3 = conditions: Gynecologic cancer cell panel viability, ATPlite luminescence, 48 h; series mostly up to 57.5 µM
Summary of the method: as §1
% is scaled to controls: 0 for no effect and ±100 for the full control effect; potency is read from the fitted curve at half-maximal effect.

C[C@@H]1CC[C@]2(C(=O)O)CC[C@]3(C)C(=CCC4[C@]5(C)C(CC[C@]43C)C(C)(C)[C@@H](O)[C@H](O)[C@@H]5O)C2[C@]1(C)O (some centres not stated)
inactive: Potency (C33A) | Potency (CASKI) | Potency (Es-2) | Potency (HeLa) | Potency (Hek293T) | Potency (JEG-3)

COc1ccc([C@@H]2N[C@H](C(=O)O)Cc3c2[nH]c2ccccc32)cc1CN1CCN(c2ccccc2F)CC1
inactive: Potency (C33A) | Potency (CASKI) | Potency (Es-2) | Potency (HeLa) | Potency (Hek293T) | Potency (JEG-3)

O=C(O)C[C@H](O)C[C@H](O)/C=C/c1c(C2CC2)nc2ccccc2c1-c1ccc(F)cc1
active: Potency (HeLa) 8910 nM
inactive: Potency (JEG-3)

CCc1nc(C(N)=O)c(Nc2ccc(N3CCC(N4CCN(C)CC4)CC3)c(OC)c2)nc1NC1CCOCC1
active: Potency (CASKI) 7080 nM | Potency (HeLa) 3550 nM
inactive: Potency (Es-2) | Potency (JEG-3)

Cc1nc2c(-c3cnc(N)nc3)nc(N3CCOCC3)nc2n1C(C)C
active: Potency (C33A) 1410 nM | Potency (CASKI) 1260 nM | Potency (HeLa) 1580 nM | Potency (Hek293T) 708 nM

C/C=C/C=C/C=C/C(=O)O[C@@H]1C=C(CO)C(O)(C(=O)O)[C@@]2(C)CCCC(C)(C)[C@H]12 (some centres not stated)
inactive: Potency (C33A) | Potency (CASKI) | Potency (Es-2) | Potency (HeLa) | Potency (Hek293T) | Potency (JEG-3)

CC1(C)CCCC2(C)C(CO)C3CCC2C31 (configuration not stated)
inactive: Potency (C33A) | Potency (CASKI) | Potency (Es-2) | Potency (HeLa) | Potency (Hek293T) | Potency (JEG-3)

COc1cc2c(Nc3ccc(Cl)c(Cl)c3F)ncnc2cc1OCC1C[C@@H]2CN(C)C[C@@H]2C1 (some centres not stated)
active: Potency (CAOV3) 31600 nM | Potency (CASKI) 11200 nM

Nc1c(Br)cc(Br)cc1CNC1CCC(O)CC1 (configuration not stated)
inactive: Potency (CAOV3) | Potency (Es-2) | Potency (HeLa) | Potency (Hek293T) | Potency (JEG-3)

CC(=O)OC[C@]12[C@H](OC(C)=O)C(=O)[C@@H]3[C@@H](OC(C)=O)[C@@]14O[C@@]3(C)COC(=O)c1cccnc1[C@@H](C)[C@H](C)C(=O)O[C@@H]([C@H](OC(C)=O)[C@@H]2OC(C)=O)[C@]4(C)O
inactive: Potency (C33A) | Potency (CASKI) | Potency (Es-2) | Potency (HeLa) | Potency (Hek293T) | Potency (JEG-3)

CN(C)C/C=C/C(=O)Nc1ccc(C(=O)Nc2cccc(Nc3ncc(Cl)c(-c4c[nH]c5ccccc45)n3)c2)cc1
active: Potency (CASKI) 794 nM | Potency (Es-2) 1780 nM | Potency (HeLa) 891 nM | Potency (Hek293T) 1260 nM | Potency (JEG-3) 3550 nM

C=C1CCC2C(OC(=O)C2(O)COC(C)=O)C2C(=C)C(O)CC12 (configuration not stated)
inactive: Potency (C33A) | Potency (CASKI) | Potency (Es-2) | Potency (HeLa) | Potency (Hek293T) | Potency (JEG-3)

C/C(=C/CCC(CO)C1CCC2(C)C3CCC4C(C)(C)C(OC5OC(CO)C(O)C(O)C5O)CC(O)C45CC35CCC12C)COC1OC(CO)C(O)C(O)C1O (configuration not stated)
inactive: Potency (C33A) | Potency (CASKI) | Potency (Es-2) | Potency (HeLa) | Potency (Hek293T) | Potency (JEG-3)

O=C(Nc1cccnn1)N1CCC(=Cc2cccc(Oc3ccc(C(F)(F)F)cn3)c2)CC1
inactive: Potency (CAOV3) | Potency (Es-2) | Potency (HeLa) | Potency (JEG-3)

COC(=O)C1=CO[C@@H](O[C@@H]2O[C@H](COC(=O)/C=C/c3cc(OC)c(O)c(OC)c3)[C@@H](O)[C@H](O)[C@H]2O)[C@@H]2C(CO)=CC[C@H]12
inactive: Potency (C33A) | Potency (CASKI) | Potency (Es-2) | Potency (HeLa) | Potency (Hek293T) | Potency (JEG-3)

CC(=O)c1cnc2ccc(-c3cc(Cl)c(O)c(Cl)c3)nc2c1NC1CCC(CN(C)C)CC1 (configuration not stated)
active: Potency (C33A) 224 nM | Potency (CASKI) 1000 nM | Potency (Es-2) 891 nM | Potency (Hek293T) 562 nM

COc1ncc(-c2ccc3c(Nc4cc(Oc5cc(F)cc(F)c5)cc(C(=O)O)c4)c(S(=O)(=O)NC4CC4)cnc3c2)c(OC)n1
inactive: Potency (C33A) | Potency (CASKI) | Potency (Es-2) | Potency (HeLa) | Potency (Hek293T) | Potency (JEG-3)

COc1cc(/C=C/C(=O)O[C@H]2[C@H](OC(=O)/C=C/c3cc(OC)c(O)c(OC)c3)O[C@H](CO[C@@H]3O[C@H](CO)[C@@H](O)[C@H](O)[C@H]3O)[C@@H](O)[C@@H]2O)ccc1O
inactive: Potency (C33A) | Potency (CASKI) | Potency (Es-2) | Potency (HeLa) | Potency (Hek293T) | Potency (JEG-3)

CN1CCC(c2c[nH]c3ccc(NC(=O)c4ccc(F)cc4)cc23)CC1
inactive: Potency (C33A) | Potency (CASKI) | Potency (Es-2) | Potency (HeLa) | Potency (Hek293T) | Potency (JEG-3)

CC1=CC(=O)C[C@H]2[C@@H]1CC[C@@H](C)[C@]21CO[C@H](c2ccoc2)C1=O
inactive: Potency (C33A) | Potency (CASKI) | Potency (Es-2) | Potency (HeLa) | Potency (Hek293T) | Potency (JEG-3)

CCC/C=C/C(=O)O[C@H]1CC(C)(C)CC2[C@]13[C@H](O)O[C@@]21CCC2[C@@]4(C)CC[C@H](O[C@@H]5O[C@H](C(=O)O)[C@@H](O)[C@H](O[C@@H]6O[C@H](CO)[C@H](O)[C@H](O)[C@H]6O[C@@H]6O[C@@H](C)[C@H](O)[C@@H](O)[C@H]6O[C@@H]6OC[C@](O)(CO)[C@H]6O)[C@H]5O[C@@H]5O[C@H](CO)[C@H](O)[C@H](O)[C@H]5O)C(C)(C)C4CC[C@@]2(C)[C@]1(C)C[C@H]3OC(C)=O (some centres not stated)
inactive: activity change, negative = cytotoxicity (C33A) -4.15% [at 6.55 µM] | activity change, negative = cytotoxicity (CASKI) 2.37% [at 6.55 µM] | activity change, negative = cytotoxicity (Es-2) 2.55% [at 6.55 µM] | activity change, negative = cytotoxicity (HeLa) -1.33% [at 6.55 µM] | activity change, negative = cytotoxicity (Hek293T) -6.65% [at 6.55 µM] | activity change, negative = cytotoxicity (JEG-3) -6.17% [at 6.55 µM]

C=C1CC23CC1(O)CCC2C1=CC2OC(=O)C(C)(C2O)C1C3C(=O)O (configuration not stated)
inactive: Potency (C33A) | Potency (CASKI) | Potency (Es-2) | Potency (HeLa) | Potency (Hek293T) | Potency (JEG-3)

COCCCNCC1COc2ccccc2O1 (configuration not stated)
inactive: Potency (C33A) | Potency (CASKI) | Potency (Es-2) | Potency (HeLa) | Potency (Hek293T) | Potency (JEG-3)

CC(C)C1(O[C@@H]2O[C@H](CO)[C@@H](O)[C@H](O)[C@H]2O)CC=C(CO)CC1 (some centres not stated)
inactive: Potency (C33A) | Potency (CASKI) | Potency (Es-2) | Potency (HeLa) | Potency (Hek293T) | Potency (JEG-3)

CC(C)CNC(=O)/C=C/CCCCc1ccc2c(c1)OCO2
inactive: Potency (C33A) | Potency (CASKI) | Potency (Es-2) | Potency (HeLa) | Potency (Hek293T) | Potency (JEG-3)

CC1=CC(=O)C2C(C)(C)CC(O)CC2(C)C1CO (configuration not stated)
inactive: Potency (C33A) | Potency (CASKI) | Potency (Es-2) | Potency (HeLa) | Potency (Hek293T) | Potency (JEG-3)

CCOC(=O)c1c(C)nn(-c2cccc([N+](=O)[O-])c2)c1C
inactive: Potency (C33A) | Potency (CASKI) | Potency (Es-2) | Potency (HeLa) | Potency (Hek293T) | Potency (JEG-3)

NCc1ccc(OCCCc2sc(-c3ccc4c(c3)/C(=N/Nc3nc5ccccc5s3)CCC4)nc2C(=O)O)cc1
inactive: Potency (C33A) | Potency (Es-2) | Potency (Hek293T) | Potency (JEG-3)

CC1(C)CCC2(C(=O)OC3OC(COC4OC(CO)C(O)C(O)C4O)C(O)C(O)C3O)CCC3(C)C(=CCC4C5(C)CCC(O)C(C)(C(=O)O)C5CCC43C)C2C1O (configuration not stated)
inactive: activity change, negative = cytotoxicity (C33A) 2.23% [at 11.6 µM] | activity change, negative = cytotoxicity (CASKI) 3.04% [at 11.6 µM] | activity change, negative = cytotoxicity (Es-2) 4.39% [at 11.6 µM] | activity change, negative = cytotoxicity (HeLa) -15.3% [at 11.6 µM] | activity change, negative = cytotoxicity (Hek293T) 4.46% [at 11.6 µM] | activity change, negative = cytotoxicity (JEG-3) -2.36% [at 11.6 µM]

COC1C=C([C@@H]2CC=C3[C@@]4(C)C(CC[C@]32C)[C@@]2(C)C=CC(=O)C(C)(C)C2C[C@H]4OC(C)=O)C(=O)O1 (some centres not stated)
inactive: Potency (C33A) | Potency (CASKI) | Potency (Es-2) | Potency (HeLa) | Potency (Hek293T) | Potency (JEG-3)

NS(=O)(=O)OC[C@@H]1C[C@@H](n2ccc3c(N[C@H]4CCc5ccccc54)ncnc32)C[C@@H]1O
active: Potency (CAOV3) 631 nM | Potency (Es-2) 3160 nM | Potency (Hek293T) 2510 nM
inactive: Potency (CASKI) | Potency (HeLa) | Potency (JEG-3)

CC(=O)O[C@@H]1[C@H](O[C@@H]2OC[C@](O)(CO)[C@H]2O)[C@@H](O[C@@H]2O[C@@H](C)[C@H](O)[C@@H](O)[C@H]2O)[C@H](OC(=O)[C@]23CCC(C)(C)C[C@H]2C2=CCC4[C@@]5(C)C[C@H](O)[C@H](O[C@@H]6O[C@H](C(=O)O)[C@@H](O)[C@H](O)[C@H]6O)[C@@](C)(C(=O)O)C5CC[C@@]4(C)[C@]2(C)CC3)O[C@@H]1C (some centres not stated)
inactive: activity change, negative = cytotoxicity (C33A) -3.02% [at 11.6 µM] | activity change, negative = cytotoxicity (CASKI) 0.959% [at 11.6 µM] | activity change, negative = cytotoxicity (Es-2) 1.8% [at 11.6 µM] | activity change, negative = cytotoxicity (HeLa) 0.991% [at 11.6 µM] | activity change, negative = cytotoxicity (Hek293T) 9.21% [at 11.6 µM] | activity change, negative = cytotoxicity (JEG-3) 0.39% [at 11.6 µM]

C#C[C@]1(O)CC[C@H]2[C@@H]3CCC4=C/C(=N/O)CC[C@@H]4[C@H]3CC[C@@]21CC
active: Potency (HeLa) 14100 nM
inactive: Potency (CAOV3) | Potency (Es-2) | Potency (Hek293T) | Potency (JEG-3)

— PubChem BioAssay (NCATS)
